From ChEMBL document CHEMBL3433997, “St. Jude Leishmania screening dataset” (2016) come the findings set out here.

The term inhibition denotes the change of the read-out against control, counted positive when it falls.

Common to all, as to type: functional
Experiment [1] deals with Solute carrier family 2, facilitated glucose transporter member 1 (Homo sapiens) (UniProt P11166). The experiment in a line: ST_JUDE_LEISH: Cytotoxicity at 2uM final concentration against transgenic Leishmania Mexicana promastigotes LmGLUT1 that are glucose transport deficient and complemented with the human glucose transporter GLUT1. Activity is measured by DNA content using SYBR green in vitro.

For experiment [2], the target named is Hexose transporter 1 (Plasmodium falciparum) (UniProt O97467). The experiment can be described thus: ST_JUDE_LEISH: Cytotoxicity at 2uM final concentration against transgenic Leishmania Mexicana promastigotes LmPfHT that are glucose transport deficient and complemented with the Plasmodium falciparum hexose transporter. Activity is measured by DNA content using SYBR green in vitro.

For experiment [3], the target named is Glucose transporter (Leishmania mexicana) (UniProt O61059). The experiment can be described thus: ST_JUDE_LEISH: Cytotoxicity at 2uM final concentration against transgenic Leishmania Mexicana promastigotes LmGT2 that are glucose transport deficient and complemented with the L. Mexicana glucose transporter 2. Activity is measured by DNA content using SYBR green in vitro.

Sequence of Solute carrier family 2, facilitated glucose transporter member 1 (Homo sapiens) (P11166 whole entry): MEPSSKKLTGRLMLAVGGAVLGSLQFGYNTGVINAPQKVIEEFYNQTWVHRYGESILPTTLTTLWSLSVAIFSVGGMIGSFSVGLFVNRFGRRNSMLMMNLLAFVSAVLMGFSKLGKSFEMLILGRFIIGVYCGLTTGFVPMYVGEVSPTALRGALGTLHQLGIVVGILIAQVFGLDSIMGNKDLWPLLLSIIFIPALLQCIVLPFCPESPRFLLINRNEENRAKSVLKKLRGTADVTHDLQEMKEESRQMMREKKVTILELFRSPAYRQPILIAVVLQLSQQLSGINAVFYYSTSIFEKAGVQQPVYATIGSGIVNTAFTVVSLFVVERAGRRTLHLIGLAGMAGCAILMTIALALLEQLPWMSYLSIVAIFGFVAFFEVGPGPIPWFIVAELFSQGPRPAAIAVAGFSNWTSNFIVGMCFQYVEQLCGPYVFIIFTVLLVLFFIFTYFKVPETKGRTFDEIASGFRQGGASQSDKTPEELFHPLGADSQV

On to `O=C(c1ccccc1NN=C1C(=O)N(c2ccccc2)N=C1c1ccccc1)N1CCOCC1`, for which the inhibition in experiment [1] is -1.67%; in experiment [2] it was 1.67%; in experiment [3], 8.03%.
The matching figures for `COc1ccc(CNC2CCN(C)CC2)cc1-c1ccc(S(=O)(=O)NC2CCC2)c(F)c1`: 0.83%, 0.39% and 1.91%.
Turning to `Fc1ccc2[nH]c(-c3ccc(-c4ccc(CNCc5ccccc5)cc4)cc3)nc2c1`, the figures for the inhibition in experiment [1], in experiment [2] and in experiment [3] were 12.6%, 8.67% and 6.7%, respectively.
For `CCOC(=O)c1c[nH]c2c(ccc3ccccc32)c1=O`, the inhibition in experiment [1] is -1.23%; in experiment [2], 6.87%; in experiment [3] it was 5.93%.
As for `CCOc1ccc(-c2nc(NC(=O)Cc3cccc(OC)c3)sc2C)cc1`, the values for the inhibition in experiment [1], in experiment [2] and in experiment [3] were 5.17%, 7.92% and -0.61%, respectively.
In the case of `O=C(/C=C/c1ccc(Cl)c(Cl)c1)NCCCCCN1CCC(C(=O)Nc2ccc(Cl)c(Cl)c2)CC1`, the inhibition in experiment [1] came out at 3%; in experiment [2], 2.54%; in experiment [3], 2.34%.
The matching figures for `CCc1ccc(N2C(N)=NC(N)=NC2(C)C)cc1`: 0.74%, 1.29% and 2.09%.
The matching figures for `COc1ccc(-c2ccc(NC(=O)c3cccc(Cl)c3)cc2)cc1CN(C)CCN(C)C`: 15.6%, 14.4% and 4.62%.
The matching figures for `COc1cccc(-c2cnc(-c3ccncc3)nc2C2CCN(Cc3ccc(NC(C)=O)cc3)CC2)c1`: 3.49%, 4.22% and 1.53%.
As to `O=C(/C=C/c1ccc(Cl)c(Cl)c1)NCCCCN1CCCN(C(=O)Nc2cc(Cl)cc(Cl)c2)CC1`, the inhibition in experiment [1] came out at 0.48%; in experiment [2] it was 0.76%; in experiment [3], 0.06%.
The matching figures for `CCn1c(-c2nonc2N)nc2cnc(Oc3cccc(NC(=O)c4ccc(OCCCN5CCCCC5)cc4)c3)cc21`: 16.4%, 25.8% and 6.29%.
The matching figures for `CC1(C)N=C(N)N=C(N)N1c1ccc(Cl)cc1`: 5.04%, 4.91% and 4.69%.
As to `NOCCCOc1ccccc1`, the inhibition in experiment [1] was 0.04%; in experiment [2], -0.12%; in experiment [3], 0.73%.
The matching figures for `Cc1ccc(CN2CCN(c3cc4c(cc3Cl)CCN4C(=O)Cc3ccc(Cl)c(NC(=O)Nc4cccc(C#N)c4)c3)CC2)cc1`: -1.29%, -1.46% and -0.62%.
For the compound `CC(C)C[C@H](NC(=O)c1ccc(OCCN2CCOCC2)cc1)C(=O)N[C@H](/C=N/N1CCNC1=O)CCc1ccccc1`, the inhibition in experiment [1] stood at 6.57%; in experiment [2] it was 6.05%; in experiment [3], 4.07%.
